From PubChem BioAssay
Calls of active or inactive are those of the source.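 How the source made its calls, unless noted: active means GFP response below 50% of the DMSO control; inconclusive means fewer than 70 events counted for a yeast strain; inactive means the rest.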

Columns and labels:
[1] = hit retest on RPL19A-GFP reporter strain – cell-based, S. cerevisiae, flow cytometry, cherry picks, mother/daughter gates, confirmation (AID 2270); settings: 3 h, at 10 µM, stronger effect = lower value, 100 = same GFP as DMSO wells
[2] = yeast TOR pathway reporter LAP4-GFP change – cell-based, cherry picks, flow cytometry, mother/daughter gates, confirmation (AID 2271;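 active means GFP response above 150% of the DMSO control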;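 further: ratio of sample to DMSO plate mean so 100% equals DMSO level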); settings: S. cerevisiae LAP4-GFP strain, 3 h, at 10 µM, stronger effect = higher value
[3] = TOR pathway CIT2 reporter hit retest – S. cerevisiae, GFP fusion, cherry picks, mother/daughter gates, confirmation (AID 2274;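 active means GFP response above 150% of the DMSO level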); settings: S. cerevisiae CIT2-GFP strain, flow cytometry, 3 h, at 10 µM, stronger effect = higher value
[4] = measured here: daughter cell gate
[5] = measured here: mother cell gate
[6] = measured here: daughter cell gate response
[7] = measured here: mother cell gate response

Structure (SMILES)	GFP response vs DMSO [1]	GFP response vs DMSO [1, 4] [%]	GFP response vs DMSO [1, 5] [%]	GFP response relative to DMSO [2]	GFP response relative to DMSO [2, 6] [%]	GFP response relative to DMSO [2, 7] [%]	GFP response, % of DMSO [3]	GFP response, % of DMSO [3, 4] [%]	GFP response, % of DMSO [3, 5] [%]
O=C1NC(=S)NC(=O)C1=Cc1ccc2c(c1)CCN2CCCCl	98.4% (inactive)	87.8	86	163% (active)	110	184	85.7% (inactive)	90.2	76
O=C1NC(=O)N(CCC2=CCCCC2)C(=O)/C1=C/c1cccs1	98.4% (inactive)	97.9	97.6	134% (inactive)	128	138	91.2% (inactive)	93.6	86.7
Cc1cc(C=C2C(=O)N(C)C(=S)N(C)C2=O)c(C)n1-c1ccncc1	92.8% (inactive)	91.1	88.6	114% (inactive)	108	117	69.1% (inactive)	70.3	64.4
CN1C(=O)C(=Cc2ccc(SC3CCCCC3)o2)C(=O)N(C)C1=O	95.8% (inactive)	98.3	92.3	143% (inactive)	134	150	83.5% (inactive)	84.1	77.8
